Reference: the supplement of paper PMC10849652
Of roughly 7,900 targets only a part is listed; those with a hit were picked by preference. About 0.6% of all pairs of compound and target were hits. Unmarked numbers belong to inactive results.

Experiments:
Experiment in all cases: log2 fold change, soluble protein after heating vs DMSO (PISA); higher = thermal stabilisation; K562 cells, 10 uM, 30 min; active = over 0.2 and 3.5 SD of the protein, either way, in both replicates (recomputed)
[1] = compound: C#Cc1cccc(Nc2ncnc3cc(OCCOC)c(OCCOC)cc23)c1 [erlotinib]
How it was run: (§1)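 Aliquots of K562 cells (2×10^6 cells/mL) treated with 10 μM compound for 30 min were heated for 3 min over 48°C-58°C. After pooling and extraction in PBS with 0.5% NP-40 at 4°C, soluble protein from a 21,000xg, 90 min spin was quantified by TMTpro 16plex LC-MS/MS with channel sums equalised. Thermal stability is expressed against control samples, from duplicates, as a log2 fold change.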

[2] = compound: C/C(=N\NC(=O)C1=CC(=CC=C1)S(=O)(=O)N2CCOCC2)/C3=C(C=CC(=C3)Cl)O
How it was run: as §1

[3] = compound: C1=CC(=C(C=C1Cl)C2=NC3=NC=CN=C3C(=N2)NC4=CC=NC=C4)F
How it was run: as §1

[4] = compound: C1=CC(=CC=C1C2=NC3=C(N2)C=C(C=C3)C(=O)N)OC4=CC=C(C=C4)Cl
How it was run: as §1

[5] = compound: C1=CC2=C(C=CC(=C2)/C=C\3/C(=O)NC(=NCC4=CC=CS4)S3)N=C1
How it was run: as §1

[6] = compound: C1=CC2=NC=CN=C2C=C1/C=C/3\C(=O)NC(=O)S3
How it was run: as §1

[7] = compound: C1=CC=C(C=C1)C2=NC(=C(N2)C3=CC=NC=C3)C4=CC(=C(C=C4)Cl)O
How it was run: as §1

[8] = compound: C1=CC=C2C(=C1)C3=NNC4=CC=CC(=C43)C2=O
How it was run: as §1

[9] = compound: C1CCN(C1)C(=O)NC2=CC=CC(=C2)NC3=NC=C(C(=N3)NCCC4=CN=CN4)Br
How it was run: as §1

[10] = compound: C1CN(CCC1(CC2=CC=C(C=C2)Cl)N)C3=NC=NC4=C3C=CN4
How it was run: as §1

[11] = compound: C1COCCN1CCN2C3=CC=CC=C3N=C2NC(=O)C4=CC(=CC=C4)[N+](=O)[O-] [IRAK-1-4 Inhibitor I]
How it was run: as §1

[12] = compound: CC(=O)c1cnc2ccc(-c3cc(Cl)c(O)c(Cl)c3)nc2c1N[C@H]1CC[C@H](CN(C)C)CC1
How it was run: as §1

[13] = compound: CC(C)(C)Cn1c(N)nc2ccc(-c3[nH]c(C(C)(C)C)nc3-c3ccc(F)cc3)nc21 [ralimetinib]
How it was run: as §1

[14] = compound: CC(C)(O)CC(=O)NCCn1ccc2ncnc(Nc3ccc(Oc4cccc(C(F)(F)F)c4)c(Cl)c3)c21
How it was run: as §1

[15] = compound: CC(C)C1=C2N=C(C=C(N2N=C1)NCC3=CC=CC=C3)NCCCCCCN
How it was run: as §1

[16] = compound: CC(C)C[C@@H](C=O)NC(=O)[C@H](CC(C)C)NC(=O)[C@H](CC(C)C)NC(=O)OCc1ccccc1
How it was run: as §1

[17] = compound: CC(C)N(C[C@H]1O[C@@H](n2cnc3c(N)ncnc32)[C@H](O)[C@@H]1O)[C@H]1C[C@@H](CCc2nc3cc(C(C)(C)C)ccc3[nH]2)C1 [pinometostat]
How it was run: as §1

[18] = compound: CC1=C(C(CC(=O)N1)C2=CC=C(C=C2)C(F)(F)F)C(=O)NC3=C(C=C4C(=C3)C=NN4)F
How it was run: as §1

[19] = compound: CC1=C(C2=C(C=C1)C(=O)C3=CC=CC=C3N2CCCN)C
How it was run: as §1

[20] = compound: C=CC(=O)N1CCC[C@@H](n2nc(-c3ccc(Oc4ccccc4)cc3)c3c(N)ncnc32)C1 [ibrutinib]
How it was run: as §1

UniProt Q96MX0, sequence (Q96MX0 whole entry, looked up): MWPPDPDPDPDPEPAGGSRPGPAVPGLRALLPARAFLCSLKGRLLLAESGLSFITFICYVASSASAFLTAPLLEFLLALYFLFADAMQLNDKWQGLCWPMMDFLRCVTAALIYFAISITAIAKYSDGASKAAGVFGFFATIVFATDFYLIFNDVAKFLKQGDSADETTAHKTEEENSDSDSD
UniProt P51636, sequence (P51636 whole entry, looked up): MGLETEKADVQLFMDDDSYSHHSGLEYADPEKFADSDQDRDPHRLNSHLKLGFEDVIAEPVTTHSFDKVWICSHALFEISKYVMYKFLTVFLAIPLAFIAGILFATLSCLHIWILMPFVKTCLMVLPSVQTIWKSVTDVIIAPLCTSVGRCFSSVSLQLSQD
UniProt P51790, sequence (P51790 whole entry, looked up): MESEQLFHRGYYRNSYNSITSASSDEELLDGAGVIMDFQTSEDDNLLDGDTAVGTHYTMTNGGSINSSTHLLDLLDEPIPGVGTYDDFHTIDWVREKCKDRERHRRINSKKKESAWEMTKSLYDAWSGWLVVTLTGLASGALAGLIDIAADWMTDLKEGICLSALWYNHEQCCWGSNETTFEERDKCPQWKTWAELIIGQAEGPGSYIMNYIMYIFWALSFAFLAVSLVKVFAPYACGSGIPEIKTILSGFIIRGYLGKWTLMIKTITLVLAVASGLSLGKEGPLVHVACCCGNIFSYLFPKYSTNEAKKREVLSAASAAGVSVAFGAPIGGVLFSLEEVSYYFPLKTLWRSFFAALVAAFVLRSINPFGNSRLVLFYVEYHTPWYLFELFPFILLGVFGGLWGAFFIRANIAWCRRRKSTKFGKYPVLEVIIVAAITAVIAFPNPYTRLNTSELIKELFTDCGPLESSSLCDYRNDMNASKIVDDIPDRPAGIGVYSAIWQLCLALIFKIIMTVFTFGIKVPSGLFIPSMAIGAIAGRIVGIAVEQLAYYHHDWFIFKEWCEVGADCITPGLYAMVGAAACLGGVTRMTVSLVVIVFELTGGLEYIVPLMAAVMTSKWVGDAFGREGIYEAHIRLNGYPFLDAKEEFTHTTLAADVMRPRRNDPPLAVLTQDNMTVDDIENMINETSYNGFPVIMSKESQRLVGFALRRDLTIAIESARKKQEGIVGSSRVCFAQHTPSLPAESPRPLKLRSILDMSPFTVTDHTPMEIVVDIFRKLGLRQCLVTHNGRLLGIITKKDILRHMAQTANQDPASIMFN
UniProt P24311, sequence (P24311 whole entry, looked up): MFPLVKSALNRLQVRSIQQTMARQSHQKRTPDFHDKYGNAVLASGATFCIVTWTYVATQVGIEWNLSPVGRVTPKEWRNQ
UniProt O75503, sequence (O75503 whole entry, looked up): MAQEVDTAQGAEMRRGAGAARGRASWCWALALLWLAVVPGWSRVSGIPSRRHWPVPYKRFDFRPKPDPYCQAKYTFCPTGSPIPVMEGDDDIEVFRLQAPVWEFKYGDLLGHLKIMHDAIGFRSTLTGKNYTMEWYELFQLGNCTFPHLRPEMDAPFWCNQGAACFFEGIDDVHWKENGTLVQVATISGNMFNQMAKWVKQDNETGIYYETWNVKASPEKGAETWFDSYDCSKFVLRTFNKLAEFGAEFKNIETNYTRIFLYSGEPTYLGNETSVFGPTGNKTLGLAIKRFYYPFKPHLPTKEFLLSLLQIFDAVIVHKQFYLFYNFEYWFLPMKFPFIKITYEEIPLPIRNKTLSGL
UniProt P11802, sequence (P11802 whole entry, looked up): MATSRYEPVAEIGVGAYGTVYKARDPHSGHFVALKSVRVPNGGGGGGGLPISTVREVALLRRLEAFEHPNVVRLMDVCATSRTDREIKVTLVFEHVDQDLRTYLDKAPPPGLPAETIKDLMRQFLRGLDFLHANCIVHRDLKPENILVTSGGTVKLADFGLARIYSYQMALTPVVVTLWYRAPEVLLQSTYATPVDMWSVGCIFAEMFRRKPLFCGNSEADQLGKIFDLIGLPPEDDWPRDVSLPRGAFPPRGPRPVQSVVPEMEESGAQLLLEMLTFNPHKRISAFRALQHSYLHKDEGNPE
UniProt P30305, sequence (P30305 whole entry, looked up): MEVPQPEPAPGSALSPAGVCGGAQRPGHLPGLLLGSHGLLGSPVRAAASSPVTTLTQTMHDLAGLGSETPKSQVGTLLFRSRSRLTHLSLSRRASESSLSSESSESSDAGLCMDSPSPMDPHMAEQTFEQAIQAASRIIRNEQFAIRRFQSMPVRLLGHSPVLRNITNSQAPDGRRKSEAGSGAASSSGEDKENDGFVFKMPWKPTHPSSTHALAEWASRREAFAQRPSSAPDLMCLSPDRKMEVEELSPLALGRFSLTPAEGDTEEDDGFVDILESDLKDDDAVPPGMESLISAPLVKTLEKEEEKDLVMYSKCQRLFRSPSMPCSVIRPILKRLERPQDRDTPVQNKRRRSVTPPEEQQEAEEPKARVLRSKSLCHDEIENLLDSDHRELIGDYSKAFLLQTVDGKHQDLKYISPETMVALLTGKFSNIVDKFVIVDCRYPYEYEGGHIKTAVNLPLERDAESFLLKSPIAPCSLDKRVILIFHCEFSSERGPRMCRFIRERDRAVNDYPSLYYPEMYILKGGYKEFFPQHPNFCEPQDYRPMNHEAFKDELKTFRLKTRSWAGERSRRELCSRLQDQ
UniProt Q96KA5, sequence (Q96KA5 whole entry, looked up): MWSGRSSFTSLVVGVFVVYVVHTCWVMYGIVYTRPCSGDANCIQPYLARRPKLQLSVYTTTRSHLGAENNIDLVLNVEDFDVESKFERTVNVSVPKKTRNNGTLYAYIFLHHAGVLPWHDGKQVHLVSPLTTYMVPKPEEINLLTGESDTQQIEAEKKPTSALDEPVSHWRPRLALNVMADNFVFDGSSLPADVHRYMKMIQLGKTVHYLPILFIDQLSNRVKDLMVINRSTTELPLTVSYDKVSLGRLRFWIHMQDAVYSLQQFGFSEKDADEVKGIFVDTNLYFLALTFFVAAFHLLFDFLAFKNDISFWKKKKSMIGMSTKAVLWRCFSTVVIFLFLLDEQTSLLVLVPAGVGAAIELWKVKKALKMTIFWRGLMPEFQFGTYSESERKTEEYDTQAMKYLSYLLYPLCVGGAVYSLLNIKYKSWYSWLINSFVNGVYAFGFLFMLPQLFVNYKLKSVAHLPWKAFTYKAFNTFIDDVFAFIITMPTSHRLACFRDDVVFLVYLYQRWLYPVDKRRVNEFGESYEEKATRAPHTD
UniProt Q16740, sequence (Q16740 whole entry, looked up): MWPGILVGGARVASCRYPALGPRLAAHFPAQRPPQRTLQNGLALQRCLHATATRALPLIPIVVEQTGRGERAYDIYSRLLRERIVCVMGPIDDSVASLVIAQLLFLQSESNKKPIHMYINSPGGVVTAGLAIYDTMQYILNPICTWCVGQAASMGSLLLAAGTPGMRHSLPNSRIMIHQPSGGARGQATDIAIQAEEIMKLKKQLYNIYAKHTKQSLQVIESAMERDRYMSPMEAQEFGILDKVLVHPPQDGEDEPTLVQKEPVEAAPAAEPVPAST
UniProt Q9HAW4, sequence (Q9HAW4 whole entry, looked up): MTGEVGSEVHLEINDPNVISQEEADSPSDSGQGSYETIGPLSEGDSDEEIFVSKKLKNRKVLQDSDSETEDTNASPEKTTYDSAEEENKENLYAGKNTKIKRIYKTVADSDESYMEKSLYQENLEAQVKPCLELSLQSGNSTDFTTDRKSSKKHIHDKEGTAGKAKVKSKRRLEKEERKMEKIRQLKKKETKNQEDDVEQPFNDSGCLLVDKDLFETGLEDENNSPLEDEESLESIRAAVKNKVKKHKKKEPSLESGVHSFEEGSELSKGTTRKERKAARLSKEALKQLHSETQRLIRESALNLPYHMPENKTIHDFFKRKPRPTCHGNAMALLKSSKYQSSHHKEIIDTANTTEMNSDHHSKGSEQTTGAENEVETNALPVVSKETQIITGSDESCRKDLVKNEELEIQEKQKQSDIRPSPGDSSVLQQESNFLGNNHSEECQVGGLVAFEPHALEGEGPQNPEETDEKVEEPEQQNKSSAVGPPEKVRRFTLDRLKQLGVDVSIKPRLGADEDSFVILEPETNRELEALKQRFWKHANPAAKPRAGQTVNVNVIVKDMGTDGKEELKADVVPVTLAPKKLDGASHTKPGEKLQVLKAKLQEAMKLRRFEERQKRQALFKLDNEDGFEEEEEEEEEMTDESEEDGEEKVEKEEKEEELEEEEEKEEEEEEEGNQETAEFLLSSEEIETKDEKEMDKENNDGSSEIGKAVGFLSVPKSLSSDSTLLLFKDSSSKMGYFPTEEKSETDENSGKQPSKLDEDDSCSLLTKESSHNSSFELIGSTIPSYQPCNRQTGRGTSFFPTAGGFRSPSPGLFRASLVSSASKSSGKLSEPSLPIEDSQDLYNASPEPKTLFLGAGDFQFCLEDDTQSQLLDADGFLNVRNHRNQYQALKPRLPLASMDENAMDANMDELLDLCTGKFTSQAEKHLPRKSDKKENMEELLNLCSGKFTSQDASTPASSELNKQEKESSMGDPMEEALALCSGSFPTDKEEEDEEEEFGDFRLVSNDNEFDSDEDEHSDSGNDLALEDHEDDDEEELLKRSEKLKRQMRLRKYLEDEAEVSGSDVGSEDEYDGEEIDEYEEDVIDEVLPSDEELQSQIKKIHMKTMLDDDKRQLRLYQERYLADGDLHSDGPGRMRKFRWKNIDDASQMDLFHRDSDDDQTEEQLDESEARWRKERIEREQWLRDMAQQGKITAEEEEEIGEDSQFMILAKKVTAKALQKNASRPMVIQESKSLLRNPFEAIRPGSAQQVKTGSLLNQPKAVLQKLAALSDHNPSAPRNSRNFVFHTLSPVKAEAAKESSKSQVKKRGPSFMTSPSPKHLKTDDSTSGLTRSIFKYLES
UniProt P46527, sequence (P46527 whole entry, looked up): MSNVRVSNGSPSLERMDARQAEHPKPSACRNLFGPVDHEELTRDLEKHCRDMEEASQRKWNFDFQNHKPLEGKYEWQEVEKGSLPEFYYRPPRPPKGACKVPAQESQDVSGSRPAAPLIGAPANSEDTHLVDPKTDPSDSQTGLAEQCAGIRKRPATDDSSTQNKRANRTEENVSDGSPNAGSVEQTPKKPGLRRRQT
UniProt A8MTT3, sequence (A8MTT3 whole entry, looked up): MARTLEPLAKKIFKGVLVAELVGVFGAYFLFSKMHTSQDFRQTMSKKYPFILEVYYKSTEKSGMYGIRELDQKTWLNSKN

Row | Target | log2 fold change [1] | log2 fold change [2] | log2 fold change [3] | log2 fold change [4] | log2 fold change [5] | log2 fold change [6] | log2 fold change [7] | log2 fold change [8] | log2 fold change [9] | log2 fold change [10] | log2 fold change [11] | log2 fold change [12] | log2 fold change [13] | log2 fold change [14] | log2 fold change [15] | log2 fold change [16] | log2 fold change [17] | log2 fold change [18] | log2 fold change [19] | log2 fold change [20]
1 | CLTB (UniProt P09497) | 0.106 | -0.042 | 0.038 | -0.05 | -0.02 | 0.039 | 0.069 | 0.028 | 0.008 | 0.023 | 0.053 | 0.089 | 0.061 | -0.021 | 0.024 | -0.067 | -0.07 | 0 | -0.007 | 
2 | CLPTM1L (UniProt Q96KA5) | 0.011 | 0.04 | -0.029 | 0.063 | 0.032 | 0.018 | -0.002 | -0.037 | -0.022 | 0.017 | 0.051 | -0.033 | -0.05 | -0.069 | -0.281 (active) | 0.006 | 0.023 | 0.042 | 0.033 | 
3 | CMTM3 (UniProt Q96MX0) | 0.032 | -0.055 | 0.166 | -0.044 | 0.034 | 0.066 |  | -0.007 | 0.002 | 0.051 | 0.021 | 0.003 |  | -0.108 | 0.068 |  | 0 | 0.12 | -0.062 | 0.014
4 | CEBPZOS (UniProt A8MTT3) | -0.017 | 0.084 |  | 0.015 | 0.039 | 0.074 | 0.03 | 0.057 | 0.05 | -0.03 | -0.034 | 0.003 | -0.076 |  | 0.018 | -0.059 | -0.026 | 0.02 | 0 | -0.095
5 | CNN3 (UniProt Q15417) | 0.013 | 0.158 | 0.064 | -0.088 | 0.054 | 0.056 |  | 0.016 | 0.041 | -0.116 |  | -0.007 |  | -0.138 | -0.17 |  |  | 0.058 | 0.012 | -0.067
6 | CLCN3 (UniProt P51790) | -0.024 | 0.079 | -0.053 | -0.045 | 0.023 | 0.07 | -0.01 | -0.03 | -0.032 | 0.055 | 0.014 | -0.062 | -0.076 | 0.015 | -0.05 | -0.039 | -0.031 | -0.045 | -0.053 | 
7 | C15orf41 (UniProt Q9Y2V0) | 0.02 | 0.017 | 0.002 | -0.033 | -0.018 |  | 0.001 | -0.098 | 0.115 | 0.075 | 0.105 | 0.062 | 0.004 | -0.103 | -0.17 | 0.11 | 0.027 |  | -0.117 | 
8 | CLSPN (UniProt Q9HAW4) | -0.09 | -0.022 | -0.024 | 0.02 | -0.035 | 0.032 | -0.062 | -0.027 | -0.083 | 0.033 | 0.028 | -0.04 | -0.033 | 0.038 | -0.062 | 0.124 | -0.018 | 0.009 | -0.541 (active) | 
9 | CCNC (UniProt P24863) | -0.056 | -0.077 | -0.122 | -0.026 | 0.096 | 0.256 | -0.001 | 0.209 |  |  | 0.071 | 0.595 (active) | -0.027 | 0.053 | 0.041 | 0.071 | -0.058 |  |  | -0.082
10 | CORO2A (UniProt Q92828) | -0.035 | 0.064 |  | -0.011 | -0.001 | 0.127 | 0.138 | -0.042 | 0.034 | 0.031 |  | -0.022 | 0.019 |  | -0.088 | 0.21 |  | 0.008 | 0.01 | -0.068
11 | COX7B (UniProt P24311) | -0.022 | 0.058 | 0.109 | 0.006 | -0.081 | 0.057 |  | -0.009 | 0.085 | 0.016 | 0.045 | 0.034 |  | -0.011 | 0.112 |  | -0.139 | -0.011 | 0.266 | 0.074
12 | CHAF1A (UniProt Q13111) | -0.046 | -0.014 | -0.121 | 0.053 | 0.027 | 0.135 | -0.047 | -0.114 |  |  | 0 | -0.118 | 0.056 | 0.067 | -0.066 | 0.08 | -0.028 | -0.042 |  | -0.143
13 | CDC25B isoform 4 (UniProt P30305) | -0.031 | 0.117 | 0.036 | 0.044 | -0.062 | 0.131 | -0.007 | -0.047 |  |  | 0.068 | -0.302 | 0.079 | -0.049 | 0.021 | -0.02 | 0.007 | 0.155 |  | 0.037
14 | CDKN1B (UniProt P46527) | -0.076 | 0.027 | -0.133 | 0.064 | -0.217 | -0.049 | -0.1 | -0.01 |  |  | 0.023 | 0.173 | -0.024 | 0.012 | 0.215 | 0.536 (active) | -0.023 | 0.018 |  | 0.015
15 | CD84 (UniProt Q9UIB8) | 0.131 | 0.052 | -0.027 | 0.099 | 0.01 |  |  | 0.033 | -0.032 | 0.111 |  | -0.166 |  | 0.068 | 0.024 |  |  |  | 0.233 | 
16 | CDK4 (UniProt P11802) | 0.075 | -0.244 | -0.008 | -0.086 | 0.329 | 0.11 | -0.067 | 0.032 |  |  | 0.001 | 0.685 (active) | 0.054 | -0.098 | -0.333 | 0.105 | 0.081 | -0.069 |  | -0.004
17 | CAV2 (UniProt P51636) | -0.01 | -0.066 |  | 0.076 | -0.018 | -0.559 |  | 0.057 | 0.025 | -0.021 | -0.165 | 0.025 |  |  | -0.073 |  | 0.178 | 0.028 | 0.005 | 0.105
18 | CLPP (UniProt Q16740) | -0.025 | 0.013 | -0.069 | 0.037 | 0.042 | 0.003 | 0.023 | 0.035 | -0.028 | 0.022 | -0.023 | 0.022 | -0.012 | 0.017 | 0.097 | -0.008 | -0.094 | -0.011 | 0.079 | 
19 | CLN5 (UniProt O75503) | 0.146 | -0.049 | 0.063 | 0.103 | 0.023 | 0.016 |  | 0.15 | -0.02 | -0.285 | 0.023 | -0.03 |  | 0.001 | -0.62 |  | -0.062 | -0.039 | -0.028 | 
